In PubChem BioAssay (NCATS):
Inconclusive results are not listed. For part of these data: Results with a measured potency or affinity are listed apart. Calls of active or inactive are those of the source. Unless noted, how the calls were made is not given here.

How the values were obtained:
[1] = Ebola virus entry assay, green fluorescence channel
[2] = Ebola virus entry assay, blue channel fluorescence
[3] = Ebola virus entry assay, ratio channel
[4] = Ebola virus entry assay, green channel fluorescence
[5] = Ebola virus entry assay, reporter ratio channel; Channel type: primary
[6] = Ebola virus entry assay, blue channel (ratio component)
[7] = qHTS assay for measurement of the activity of small molecule inhibitors on Zika virus induced Caspase-3 activity in human iPSC derived neural progenitor cells (hNPCs) (AID 1224857; active means well fitted inhibition curve with a large enough effect; further: nearly all actives have a fitted effect of over 65% in size; further: potency means the concentration at half of the fitted maximal effect); conditions: hNPCs ZIKV-induced caspase-3/7, Caspase-Glo luminescence, 6 h; series mostly up to 45.7 µM
Method in brief: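 Values are percent inhibition of virus-induced caspase-3/7 signal, scaled between uninfected cells and ZIKV-infected cells. Infection used 2 FFU/cell for 6 h after 1 h compound exposure.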

[8] = qHTS assay for measurement of the activity of small molecule inhibitors on Zika virus induced Caspase-3 activity in human astrocytoma cells (AID 1224859; active means well fitted inhibition curve with a large enough effect;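 further: plate controls were ZIKV-infected untreated cells for no effect and uninfected cells for full effect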); conditions: SNB-19 ZIKV-induced caspase-3/7, luminescence, 6 h; series mostly up to 45.7 µM
Method in brief: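 Compound added 1 h pre-infection; ZIKV 2 FFU/cell on SNB-19 cells, 6 h, 37 C/5% CO2. Caspase-Glo 3/7 luminescence; values as % inhibition of ZIKV-induced caspase activity.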
Wherever efficacy is given: 0% is about no effect.

Cc1ccc(=O)n(-c2ccccc2)c1
inactive: efficacy [1] -13.1% | outcome [2] | outcome [3] | outcome [4] | outcome [5] | outcome [6]

NS(=O)(=O)c1cc2c(cc1Cl)NCNS2(=O)=O
inactive: efficacy [1] 14.8% | outcome [2] | outcome [3] | outcome [4] | outcome [5] | outcome [6]

C=CCCCCCCCCC(=O)O
inactive: efficacy [1] -13.8% | outcome [2] | outcome [3] | outcome [4] | outcome [5] | outcome [6]

COc1cc(N)c(Cl)cc1C(=O)NC1CN2CCC1CC2 (stereo not drawn)
inactive: efficacy [1] -20.5% | outcome [2] | outcome [3] | outcome [4] | outcome [5] | outcome [6] | Potency [7]

CCCCC1C(=O)NC(=O)N(C2CCCCC2)C1=O (stereo not drawn)
inactive: efficacy [1] 18.4% | outcome [2] | outcome [3] | outcome [4] | outcome [5] | outcome [6] | Potency [7] | outcome [8]

CN1C[C@@H](NS(=O)(=O)N(C)C)C[C@@H]2c3cccc4c3c(cn4C)C[C@H]21
inactive: efficacy [1] 31.9% | outcome [2] | outcome [3] | outcome [4] | outcome [6] | Potency [7] | outcome [8]
active: AC50 [5] 39.8 µM

ClCc1cccc(Cl)c1
inactive: efficacy [1] -21.7% | outcome [2] | outcome [3] | outcome [4] | outcome [5] | outcome [6] | Potency [7] | outcome [8]

C[C@H]1C(=O)O[C@@H]2CCN3CC=C(COC(=O)[C@](C)(O)[C@]1(C)O)[C@H]23
inactive: efficacy [1] 7.51% | outcome [2] | outcome [3] | outcome [4] | outcome [5] | outcome [6] | Potency [7] | outcome [8]

CCCCCCCCCCCCOCCOCCOCCOCCOCCOCCOCCOCCOCCO
inactive: efficacy [1] -12.9% | outcome [2] | outcome [3] | outcome [4] | outcome [5] | outcome [6]

COP(=O)(OC)OC=C(Cl)Cl
inactive: efficacy [1] 29.4% | outcome [2] | outcome [3] | outcome [4] | outcome [5] | outcome [6] | Potency [7] | outcome [8]

O=C1c2ccccc2C(=O)C1c1ccccc1
inactive: efficacy [1] 13.2% | outcome [2] | outcome [3] | outcome [4] | outcome [5] | outcome [6]

COc1ccc2c(c1OC)C(=O)O[C@@H]2[C@H]1c2c(cc3c(c2OC)OCO3)CCN1C
inactive: efficacy [1] -21% | outcome [2] | outcome [3] | outcome [4] | outcome [5] | outcome [6]

NS(=O)(=O)c1cc2c(cc1Cl)NC(CSCc1ccccc1)=NS2(=O)=O
inactive: efficacy [1] 11.6% | outcome [2] | outcome [3] | outcome [4] | outcome [5] | outcome [6]

CCN(CC)CC(=O)Nc1c(C)cccc1C
inactive: efficacy [1] 11% | outcome [2] | outcome [3] | outcome [4] | outcome [5] | outcome [6]

OC(O)C(Cl)(Cl)Cl
inactive: efficacy [1] 18.1% | outcome [2] | outcome [3] | outcome [4] | outcome [5] | outcome [6] | Potency [7] | outcome [8]

CCCCCCc1ccc(O)cc1O
active: AC50 [5] 39.8 µM
inactive: efficacy [1] -21% | outcome [2] | outcome [3] | outcome [4] | outcome [6]

COc1cc(NS(=O)(=O)c2ccc(N)cc2)ncn1
inactive: efficacy [1] 14.9% | outcome [2] | outcome [3] | outcome [4] | outcome [5] | outcome [6]

CN(C)CCc1c[nH]c2ccc(O)cc12
inactive: efficacy [1] -13.8% | outcome [2] | outcome [3] | outcome [4] | outcome [5] | outcome [6] | Potency [7] | outcome [8]

OCC(O)CN1CCN(c2ccccc2)CC1 (stereo not drawn)
inactive: efficacy [1] 24.6% | outcome [2] | outcome [3] | outcome [4] | outcome [5] | outcome [6]

O=S(=O)(O)NC1CCCCC1
inactive: efficacy [1] 14.2% | outcome [2] | outcome [3] | outcome [4] | outcome [5] | outcome [6]

C[N+](C)(C)CCCCCCCCCC[N+](C)(C)C
inactive: efficacy [1] -18% | outcome [2] | outcome [3] | outcome [4] | outcome [5] | outcome [6]

O=C(O)c1cccc(-c2noc(-c3ccccc3F)n2)c1
inactive: efficacy [1] 13.1% | outcome [2] | outcome [3] | outcome [4] | outcome [5] | outcome [6]

C[C@]12C=CC(=O)C=C1CC[C@@H]1[C@@H]2CC[C@@]2(C)[C@H]1CC[C@]2(C)O
inactive: efficacy [1] -14% | outcome [2] | outcome [3] | outcome [4] | outcome [5] | outcome [6] | Potency [7] | outcome [8]

Nc1ccc(N)cc1
inactive: efficacy [1] 15.4% | outcome [2] | outcome [3] | outcome [4] | outcome [5] | outcome [6] | Potency [7] | outcome [8]

c1cc2c(c(N3CCNCC3)c1)OCCO2
inactive: efficacy [1] 11.5% | outcome [2] | outcome [3] | outcome [4] | outcome [5] | outcome [6] | Potency [7] | outcome [8]

CC(C)[N+](C)(CCC(C(N)=O)(c1ccccc1)c1ccccc1)C(C)C
active: Potency [7] 31.6 µM
inactive: efficacy [1] 13.5% | outcome [2] | outcome [3] | outcome [4] | outcome [5] | outcome [6] | outcome [8]

CNC(=O)Oc1cccc2ccccc12
inactive: efficacy [1] 18.8% | outcome [2] | outcome [3] | outcome [4] | outcome [5] | outcome [6] | Potency [7] | outcome [8]

CCOC(=O)C(c1c(O)c2ccccc2oc1=O)c1c(O)c2ccccc2oc1=O
inactive: efficacy [1] 18.5% | outcome [2] | outcome [3] | outcome [4] | outcome [5] | outcome [6] | Potency [7] | outcome [8]

Cc1cccc(Cc2cnc[nH]2)c1C
inactive: efficacy [1] -25% | outcome [2] | outcome [3] | outcome [4] | outcome [5] | outcome [6] | Potency [7] | outcome [8]

C[C@]12CC[C@H](O)CC1=CC[C@@H]1[C@@H]2CC[C@]2(C)C(=O)CC[C@@H]12
inactive: efficacy [1] 42.1% | outcome [2] | outcome [3] | outcome [4] | outcome [5] | outcome [6] | Potency [7] | outcome [8]

O=C(CCl)c1ccc(Cl)cc1Cl
inactive: efficacy [1] -14.1% | outcome [2] | outcome [3] | outcome [4] | outcome [5] | outcome [6] | Potency [7] | outcome [8]

O=C(CCCCl)c1ccc(F)cc1
inactive: efficacy [1] 36.2% | outcome [2] | outcome [3] | outcome [4] | outcome [5] | outcome [6] | Potency [7] | outcome [8]

Nc1ccccc1C(=O)OCC(O)CO (stereo not drawn)
inactive: efficacy [1] -15.8% | outcome [2] | outcome [3] | outcome [4] | outcome [5] | outcome [6] | Potency [7] | outcome [8]

CC(C)=C[C@@H]1[C@@H](C(=O)OCc2coc(Cc3ccccc3)c2)C1(C)C
inactive: efficacy [1] 20% | outcome [2] | outcome [3] | outcome [4] | outcome [5] | outcome [6] | Potency [7] | outcome [8]

CCN(Cc1ccc(Cl)nc1)/C(=C/[N+](=O)[O-])NC
inactive: efficacy [1] -11.7% | outcome [2] | outcome [3] | outcome [4] | outcome [5] | outcome [6] | Potency [7] | outcome [8]

CCCOC(=O)Cc1ccc(OCC(=O)N(CC)CC)c(OC)c1
inactive: efficacy [1] -14.5% | outcome [2] | outcome [3] | outcome [4] | outcome [5] | outcome [6] | Potency [7] | outcome [8]

CC(Cc1ccc2c(c1)OCO2)NO (stereo not drawn)
inactive: efficacy [1] -23.6% | outcome [2] | outcome [3] | outcome [4] | outcome [5] | outcome [6] | Potency [7] | outcome [8]

O=C(O)CCCCCCNC1c2ccccc2CCc2ccccc21
inactive: efficacy [1] 26.2% | outcome [2] | outcome [3] | outcome [4] | outcome [5] | outcome [6] | Potency [7] | outcome [8]

CC(CC(C(N)=O)(c1ccccc1)c1ccccc1)N(C)C (stereo not drawn)
inactive: efficacy [1] 13% | outcome [2] | outcome [3] | outcome [4] | outcome [5] | outcome [6] | Potency [7] | outcome [8]

NCc1cccnc1
inactive: efficacy [1] -20.3% | outcome [2] | outcome [3] | outcome [4] | outcome [5] | outcome [6] | Potency [7] | outcome [8]

C[C@]12CC[C@H]3[C@@H](CC=C4C[C@@H](O)CC[C@@]43C)[C@@H]1CC[C@@H]2O
inactive: efficacy [1] -35.9% | outcome [2] | outcome [3] | outcome [4] | outcome [5] | outcome [6] | Potency [7] | outcome [8]

ClCCCN1CCN(c2cccc(Cl)c2)CC1
inactive: efficacy [1] 26.2% | outcome [2] | outcome [3] | outcome [4] | outcome [5] | outcome [6] | Potency [7] | outcome [8]

N#Cc1nn(-c2c(Cl)cc(C(F)(F)F)cc2Cl)c(N)c1S(=O)C(F)(F)F (stereo not drawn)
inactive: efficacy [1] 9.5% | outcome [2] | outcome [3] | outcome [4] | outcome [5] | outcome [6] | Potency [7] | outcome [8]

C1CN2CCC1CC2
inactive: efficacy [1] -16% | outcome [2] | outcome [3] | outcome [4] | outcome [5] | outcome [6] | Potency [7] | outcome [8]

CC1Sc2c(C(=O)O)c(=O)c3cc(F)c(N4CCNCC4)cc3n21 (stereo not drawn)
inactive: efficacy [1] 10.3% | outcome [2] | outcome [3] | outcome [4] | outcome [5] | outcome [6] | Potency [7] | outcome [8]

C[C@]12CC[C@H]3[C@@H](CCC4=CC(=O)CC[C@@]43C)[C@@H]1CC[C@@H]2C(=O)O
inactive: efficacy [1] -23.5% | outcome [2] | outcome [3] | outcome [4] | outcome [5] | outcome [6] | Potency [7] | outcome [8]

Oc1c(Br)cc(Br)cc1Br
inactive: efficacy [1] -9.36% | outcome [2] | outcome [3] | outcome [4] | outcome [5] | outcome [6] | Potency [7] | outcome [8]

CN(C)C(=O)Oc1cc(OC(=O)N(C)C)cc(C(O)CNC(C)(C)C)c1 (stereo not drawn)
inactive: efficacy [1] 18.9% | outcome [2] | outcome [3] | outcome [4] | outcome [5] | outcome [6] | Potency [7] | outcome [8]

CCO[C@H]1O[C@@H]2OC3(C)CC[C@H]4[C@H](C)CC[C@@H]([C@H]1C)[C@@]24OO3
inactive: efficacy [1] 19.2% | outcome [2] | outcome [3] | outcome [4] | outcome [5] | outcome [6] | Potency [7] | outcome [8]
